MIN6 prolif: inducers of beta-cell replication in MIN6 cells | proliferation, % at 10 µM | MIN6 cells proliferation, ATPlite luminescence, 48 h; cells starved in 0.2% serum; 100% = growth in 10% serum | 330,000 tested, 0.29% active;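 active means compounds whose signal lies at least 3.5 SD above the mean of all wells on their plate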;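 further: 0% = DMSO-treated cells in low-serum medium and 100% = 10% serum control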
FAS TE block: FAS thioesterase (human) inhibition. recombinant FAS-TE, OMFH fluorogenic substrate, fluorescence endpoint. inhibition, % at 15 µM. 360,000 tested, 0.67% active. AID 602261;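 active means compounds whose normalised, plate-corrected inhibition of enzyme fluorescence in the single-dose primary screen is 50% or more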;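 further: 0% = DMSO with enzyme and 100% = substrate without enzyme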
MPTP inh: permeability transition pore inhibition | 360,000 tested, 1.4% active | AID 602449 | inhibition, % at 10 µM | isolated mouse mitochondria, Ca2+ swelling absorbance, 30 min;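 active means inhibition of 50% or more, scaled per plate between neutral and stimulator controls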;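 further: 0% = DMSO wells given calcium and 100% = 1 mM EGTA wells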
p-CIP stab down: p/CIP protein destabilization; Q05BA5; F442A p/CIP-EGFP cells, EGFP fluorescence, 16 h; decrease of EGFP signal, % at 10 µM; 290,000 tested, 0.01% active; AID 1984;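 active means EGFP signal decrease of at least 30% at 10 µM or well 3 SD below plate mean, unless failing retest; inactive means the rest, including hits failing retest or dose response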
GRIN3A LBD mod: NR3A (human) ligand-binding domain modulation; NR3A LBD differential scanning fluorimetry, Tm shift; 0% = protein alone, 100% = glycine-bound protein; Tm shift relative to glycine control, % at 25 µM; 340,000 tested, 2.5% active; AID 1259313;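 active means melting temperature shift of at least 10% of the positive control shift, at one fixed dose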
FAS-TE inh conf: FAS thioesterase (human) inhibition, confirmation; inhibition, % at 15 µM; recombinant FAS-TE, OMFH fluorogenic substrate, fluorescence; 2,300 tested, 45% active; shares compounds with FAS TE block;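 active means compounds inhibiting the enzyme by at least 50% at 15 µM in any one of the replicates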;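 further: 0% = enzyme with DMSO only and 100% = wells lacking enzyme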
Starred values were filed as active, the others as inactive; nt = no result shown. Most compounds without a hit are left out; they make up all but 4.1% or so of the library.

SMILES | MIN6 prolif | FAS TE block | MPTP inh | p-CIP stab down | GRIN3A LBD mod | FAS-TE inh conf
COc1ccc(Cl)cc1NC(=O)Cn1nnc(C(=O)NCCc2ccc(OC)c(OC)c2)c1N | 2.6 | -2.4 | -0.4 | -17.1 | -2.0 | nt
Cn1c(SCC(=O)NC2CCCCC2)nnc1-c1cccnc1 | 4.3 | -6.6 | 0.5 | -13.3 | -1.6 | nt
CN(CCc1ccccc1)c1cc2c(c3c1ccn3C)C1CCC2C1 (stereo not given) | nt | 28.7 | 1.4 | nt | nt | nt
COc1ccccc1-n1c(=O)c(C#N)c(-c2ccc([N+](=O)[O-])cc2)c2cc(C(=O)c3ccccc3O)cnc21 | 2.0 | 88.6* | 1.0 | -0.9 | -1.9 | 13.8
S=c1[nH]nc(COc2ccc(Cl)cc2Cl)n1-c1ccccc1 | -0.9 | -3.7 | 0.3 | -6.0 | -2.3 | nt
O=C(CC1C[C@H](C(=O)N2CCOCC2)[C@@]2(CCC3CCCC3)c3[nH]c4ccccc4c3CCN2C1=O)NCCc1ccccn1 (stereo not given in full) | -4.2 | 80.5* | -0.4 | nt | 1.6 | 90.7*
COc1ccc(-c2ccc([C@H]3[C@H]4C=CC[C@@H](C)[C@@H]4C(=O)N3Cc3ccccc3)c(F)c2)cc1OC | -5.9 | 36.3 | 0.4 | 5.9 | -0.8 | nt
O=C(Nc1ccccc1)c1ccc(Nc2c([N+](=O)[O-])cc([N+](=O)[O-])c3ccccc23)cc1 | -5.2 | 68.8* | 42.1 | 0.4 | 10.7* | 38.4
COc1ccc(NC(=O)/C(C#N)=C/c2cc(C)n(-c3ccc(N4CCOCC4)c([N+](=O)[O-])c3)c2C)cc1 | 0.0 | 79.3* | 4.7 | -1.3 | -6.4 | 25.0
COc1cccc(NC(=O)Nc2ccncc2)c1 | -2.9 | -5.4 | 12.4 | -4.5 | 1.2 | nt
Cc1cccc([C@@H]2[C@@H]3C(=O)N(Cc4ccccc4)C(=O)[C@@H]3[C@]3(Cc4ccccc4)C(=O)N(c4cccc(F)c4)C(=O)N23)c1 | -3.0 | 91.7* | 0.8 | nt | -3.6 | 17.2
COc1cc(/C=N/N(C)c2ccccc2)cc(Cl)c1O | -3.6 | 73.3* | 6.0 | 9.0 | 0.1 | 57.1*
O=C(NNc1cccc([N+](=O)[O-])c1)/C(=C\c1cccnc1)NC(=O)c1ccccc1 | 1.5 | 66.3* | 2.1 | -8.3 | 0.3 | 64.5*
CCc1nc2ccc(C(=O)Nc3cccc(NS(C)(=O)=O)c3)cn2c1N(CCC(C)C)CCN(C)C | nt | -11.3 | -1.7 | nt | nt | nt
CC1C(=O)N(Cc2cn(Cc3ccco3)nn2)CCS(=O)(=O)N1Cc1ccc(-c2ccc(Cl)c(Cl)c2)cc1 (stereo not given) | nt | 18.4 | -1.1 | nt | nt | nt
Cc1ccc(C)c(C(=O)COC(=O)c2cc([N+](=O)[O-])ccc2NCCO)c1 | nt | 62.3* | 1.6 | 2.4 | -6.8 | 4.2
O=C(/C=C/[C@H]1O[C@@H](n2ccc(=O)[nH]c2=O)[C@H](O)[C@@H]1O)NCCc1c[nH]c2ccccc12 | nt | -6.2 | -0.3 | nt | nt | nt
CSc1ncnc2c1ncn2CCCN(C)Cc1ccco1 | nt | -9.2 | -1.1 | nt | nt | nt
O=C(O)CCN(CC(=O)c1ccc(Cl)cc1)S(=O)(=O)c1ccc([N+](=O)[O-])cc1 | -2.1 | 74.6* | 1.2 | nt | 1.8 | 71.8*
COc1ccc(-c2ccc(N3C(c4ccsc4)=Cc4ccc(F)cc4C3c3c[nH]c4ccccc34)cc2)cc1 (stereo not given) | nt | -45.3 | 1.5 | nt | nt | nt
Cc1cccc(-n2cnc3c(sc4nc(N5CCOCC5)c5c(c43)CCCC5)c2=O)c1 | -3.3 | 65.9* | 8.6 | -8.9 | -0.2 | 5.9
CC(C)N1C(=O)S/C(=C\c2ccc(-c3ccc(Cl)c(C(=O)O)c3)o2)C1=O | -0.6 | 69.0* | 0.2 | 5.5 | 0.4 | 75.0*
CCN1CCN(S(=O)(=O)c2ccc(Cl)c(C(=O)N(C)Cc3ccc(C(C)(C)C)cc3)c2)CC1 | nt | 58.9* | 0.1 | nt | 0.3 | 44.8*
Cc1ccc2c(c1)[C@H]1[C@H](CO2)[C@H](c2ccccc2)[C@]2(C)C(=O)Nc3cc(F)c(F)cc3C(=O)N12 | -5.7 | 76.1* | 1.8 | nt | 2.0 | 21.0
CC(C)(C)c1ccc(C(=O)N/C(=C\c2cccc([N+](=O)[O-])c2)C(=O)Nc2cccc(C(=O)O)c2)cc1 | 1.7 | 83.4* | -1.1 | -13.4 | -3.6 | 88.2*
SMILES | MIN6 prolif | FAS TE block | MPTP inh | p-CIP stab down | GRIN3A LBD mod | FAS-TE inh conf
O=c1cc(-c2ccc(O)c(O)c2)oc2cc(O[C@@H]3O[C@H](CO)[C@@H](O)[C@H](O)[C@H]3O)cc(O)c12 | 0.1 | -6.3 | 3.4 | nt | 2.3 | nt
Cc1ccc(OCCNC(=O)CNC(=O)c2ccc(Cl)c([N+](=O)[O-])c2)cc1 | -5.5 | 62.2* | 2.0 | nt | -2.6 | 53.6*
O=C(c1ccc(Cl)cc1)[C@@H]1[C@@H]2C(=O)N(c3ccccc3)C(=O)[C@@H]2C2c3ccccc3C=NN21 (stereo not given in full) | -1.3 | 52.3* | -0.8 | -23.6 | 1.2 | 35.2
N#Cc1ccc(NC(=O)Cn2cnc([N+](=O)[O-])c2)cc1 | -1.8 | -5.0 | 1.1 | -1.1 | 1.4 | nt
Cc1ccc(-c2nc3ccc(C)cn3c2CC2CCCCC2)cc1 | nt | 18.8 | 0.9 | nt | nt | nt
Cc1cccc(CN2C(=O)NC(c3ccccc3)(c3ccccc3)C2=O)c1 | -4.8 | 19.8 | 6.8 | -6.2 | -1.6 | nt
CC(C)c1ccc(O)c(=O)cc1 | nt | 11.3 | 0.7 | nt | nt | nt
Cc1ccc(S(=O)(=O)N2CCC(=O)N([C@H](COCc3ccc(Cl)cc3)C(C)C)CC2)cc1 | nt | 38.5 | -0.4 | nt | nt | nt
Cc1ccc(CC(=O)Nc2cc(C)ccn2)cc1 | -3.2 | -1.2 | 0.3 | -1.5 | 4.2 | nt
Cc1ccc(-c2csc(NCCc3nc4cc(Cl)c(Cl)cc4n3CCCO)n2)cc1 | -7.0 | 27.5 | -0.7 | nt | -3.9 | nt
COc1ccc(C(=O)Nc2ccc(S(=O)(=O)N3CCCCC3)cc2)cc1OC | 1.0 | 9.4 | -0.7 | -12.2 | -2.7 | nt
COc1ccccc1CNC(=O)c1cc(S(=O)(=O)N2CCN(c3ccccc3)CC2)ccc1Cl | nt | 65.4* | 0.4 | nt | 1.4 | 25.2
COc1ccc(S(=O)(=O)N2CCOCC2)cc1C(=O)Nc1ccc(N2CCCCCC2)cc1 | nt | 62.0* | 0.5 | nt | -1.4 | 23.3
O=C(Cc1ccccc1)NNC(=O)Cc1ccccc1 | 0.6 | -2.9 | 0.4 | -10.8 | -3.3 | nt
O=C(NCc1cccnc1)c1cc(C2CCCN(S(=O)(=O)c3cccc4cccnc34)C2)on1 (stereo not given) | nt | -7.6 | 0.5 | nt | nt | nt
O=C(Cn1nc(-c2ccco2)ccc1=O)Nc1ccc(Cl)c(Cl)c1 | 0.0 | 59.2* | -3.4 | -5.0 | -2.2 | 36.1*
CCOC(=O)CN(C(=O)COc1nc(-c2ccccc2)cc(C)c1C#N)c1ccccc1 | -0.8 | 59.3* | 5.1 | -12.1 | -1.9 | 30.2
Cc1cccc([C@@H]2[C@@H]3C(=O)N(Cc4ccccc4)C(=O)[C@@H]3[C@]3(CC(C)C)C(=O)N(c4cccc(F)c4)C(=O)N23)c1 | -6.7 | 71.9* | 0.6 | nt | -4.9 | 25.9
O=C1NC(Cc2ccccc2)c2nc3cc(F)c(F)cc3c(=O)n2-c2cc3ccccc3cc21 (stereo not given) | nt | 85.5* | -0.2 | nt | nt | 14.1

Compound activity from PubChem.
